Assay results from PubChem BioAssay AID720511 (Broad Institute, 2013).
About 1,300 (0.37%) of roughly 350,000 compounds were called active. The sample holds actives, similar compounds and a random draw of the others, so the mix is not that of the screen. A number with no mark means an inactive call.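 Rule for the calls: active = mean added fluorescence quench of at least 8% versus neutral control, with both replicates also reaching 8%; inconclusive = only one of the mean or replicate conditions met; inactive = mean below 8% and not both replicates reaching 8%.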

Assay: F508del CFTR correction, initial screen, CFBE line, single point (AID 720511);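 note: cells transiently co-express mutant CFTR-F508del with the halide-sensitive YFP; corrector assay measuring rescue of mutant channel to the surface after 24 h compound exposure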
Conditions: CFBE cells, YFP halide quenching, at 7.58 µM, hits give high values, % fluorescence drop versus neutral controls, stimulated with forskolin plus potentiator P3

Row | Structure (SMILES) | activity (quench increase)
1 | O=C(C[C@H]1C=C[C@@H](NC(=O)NC2CCCCC2)[C@@H](CO)O1)NCc1ccc(Cl)cc1 | 0.0755%
2 | CCCC#Cc1cnc2c(c1)C(=O)N([C@@H](C)CO)C[C@@H](C)[C@@H](CN(C)Cc1ccccc1F)O2 | 0.509%
3 | C[C@H](CO)N1C[C@H](C)[C@H](CN(C)C(=O)Nc2ccccc2)Oc2ccc(NC(=O)C3CC3)cc2CC1=O | 1.47%
4 | COC(=O)COc1cccc2c(=O)n(CC(=O)NCc3ccccc3)ccc12 | 11% (active)
5 | O=S(=O)(NC1CC1)c1ccc(Cl)cc1 | 0.433%
6 | COCC(=O)N(C)C[C@@H]1Oc2ncc(C#C[C@H](C)O)cc2C(=O)N([C@@H](C)CO)C[C@@H]1C | 1.42%
7 | CCCN1[C@H](C(=O)N2CCCCC2)[C@@H](CO)[C@@H]2Cn3c(ccc(-c4ccccc4F)c3=O)[C@@H]21 | 1.6%
8 | O=C(C[C@H]1C[C@@H]2c3cc(NC(=O)c4ccc5c(c4)OCO5)ccc3O[C@@H]2[C@@H](CO)O1)NCCN1CCCCC1 | 0.031%
9 | O=C(C[C@@H]1C=C[C@H](NC(=O)Nc2ccc3c(c2)OCO3)[C@H](CO)O1)NCc1ccccc1 | 4.6%
10 | C=CCNc1nc(Nc2ccc(Cl)cc2)nc(OC)n1 | 1.27%
11 | CCOC(=O)N1CCN(S(=O)(=O)c2ccc3c(c2)C(C)C(=O)N3)CC1 (stereo unspecified) | 8.05% (active)
12 | CN(CC(=O)Nc1ccccc1Cl)C(=O)COc1cccc2c1OC(C)(C)C2 | -5.27%
13 | S=c1[nH]nc(-c2ccc(Cl)cc2)n1CC1CCCO1 (stereo unspecified) | -0.339%
14 | CCC(=O)N(C)C[C@H]1Oc2cc(C#CC3CC3)ccc2S(=O)(=O)N([C@@H](C)CO)C[C@@H]1C | -0.535%
15 | Cc1ccc(S(=O)(=O)N(C)C[C@@H]2Oc3c(NC(=O)Nc4ccc(F)cc4)cccc3C(=O)N([C@H](C)CO)C[C@H]2C)cc1 | 0.333%
16 | COc1ccc(NC(=O)C2Cc3c(-c4ccc(Cl)cc4)ccnc3O2)cc1 (stereo unspecified) | -2.37%
17 | COCC(=O)Nc1ccc2c(c1)OC[C@@H](C)N(C(=O)c1ccncc1)C[C@@H](C)[C@@H](OC)CN(C)C2=O | -2.81%
18 | CS(=O)(=O)N1C[C@@H](O)COC[C@@H]2O[C@H](CC(=O)NC3Cc4ccccc4C3)CC[C@H]21 | -1.79%

Row | Structure (SMILES) | activity (quench increase)
19 | CCc1c(C)nc2c(-c3ccccc3)c(C)nn2c1Nc1ccc(NC(C)=O)cc1 | 0.439%
20 | CCC(=O)c1ccc(OCC(=O)OCC(=O)N2CCc3ccccc3C2)cc1 | 33.2% (active)
21 | NS(=O)(=O)c1ccc(CNC(=O)c2cnccn2)cc1 | 3.51%
22 | CCCNC(=O)Nc1ccc2c(c1)C(=O)N(C)C[C@H](OC)[C@H](C)CN(Cc1cccnc1)[C@@H](C)CO2 | -2.17%
23 | C[C@@H]1CCCCO[C@H](CN(C)C(=O)CCC(F)(F)F)[C@@H](C)CN([C@@H](C)CO)C(=O)c2cc(NC(=O)c3ccncc3)ccc2O1 | 2%
24 | Cc1ccc(CN(C)CC(=O)Nc2cccc([N+](=O)[O-])c2)o1 | 10.1% (active)
25 | Cc1ccc(S(=O)(=O)Nc2ccc3c(c2)C(=O)N([C@@H](C)CO)C[C@@H](C)[C@H](CN(C)C(=O)NC(C)C)OCCCC[C@H](C)O3)cc1 | -0.752%
26 | COc1ccc(C#Cc2ccc3c(c2)O[C@@H](CN(C)C(=O)Nc2cccc(OC)c2)[C@H](C)CN([C@H](C)CO)S3(=O)=O)cc1 | 9.4% (active)
27 | CNC[C@H]1Oc2ccc(NC(=O)Nc3ccc(F)cc3)cc2C(=O)N([C@@H](C)CO)C[C@@H]1C | 2.71%
28 | O=C1c2ccccc2C(=O)N1CCC#Cc1ccc2cc(C3(O)CCCCC3)oc(=O)c2c1 | 4.94%
29 | C[C@@H](O)C#Cc1ccc([C@@H]2[C@H]3CN(S(=O)(=O)c4ccccc4)CCCCN3[C@H]2CO)cc1 | 1.07%
30 | COc1ccc(S(=O)(=O)Nc2ccc3c(c2)C(=O)N([C@@H](C)CO)C[C@@H](C)[C@H](CN(C)C(=O)Nc2ccc(C(F)(F)F)cc2)OCCCC[C@@H](C)O3)cc1 | -1.09%
31 | Cc1ccc(S(=O)(=O)N[C@@H]2CC[C@H](CCn3cc(-c4cccc(F)c4)nn3)O[C@@H]2CO)cc1 | -2.65%
32 | COCC(=O)N1CC[C@H]2[C@H](CO)Nc3ccc(-c4ccc(C(=O)N(C)C)cc4)cc3[C@H]21 | -0.359%
33 | NS(=O)(=O)c1cc(Cl)c(Cl)c(S(N)(=O)=O)c1 | 9.04% (active)
34 | CC(C)Cc1ccc(-c2cc3nc(NCc4cccc(Cl)c4)ccn3n2)cc1 | 8.67% (active)
35 | C[C@@H]1CN([C@@H](C)CO)C(=O)c2cc(NS(C)(=O)=O)ccc2O[C@@H]1CN(C)C(=O)Nc1ccc(F)cc1 | -3.43%
